This passage reports outcome and AC50 results from PubChem BioAssay (EPA / NIEHS).

The structures appear in SMILES notation. The source made the active and inactive calls. The calls were made as follows: active = hit-call score of the fitted dose curve at least 0.9, where 1 is the maximum; inactive = score below 0.9.

Conditions in all cases: mRNA level, 48 h; actives raise or lower the signal
Read-out in experiment [1]: flavin-containing dimethylaniline monooxygenases 3 (FMO3), FMO3 (gene 2328)
Nature of the experiment: LTEA_HepaRG_FMO3: Life Technologies and Expression Analysis (LTEA) Assay for flavin-containing dimethylaniline monooxygenases 3 (FMO3) using HepaRG (AID 2283453).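 As to AC50: FMO3 transcript by TaqMan qRT-PCR normalized to ACTB GAPDH and POLR2A.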 An outline of the steps: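 Eight-point concentration-response in serum-free HepaRG cultures (top 100 uM, 0.5% DMSO, 48 h). Read-out: FMO3 mRNA level normalized to three endogenous control genes, fitted bidirectionally versus vehicle.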

Read-out in experiment [2]: Cytochrome P450 (CYP1A1), CYP1A1 (gene 1543)
The experiment can be described thus: LTEA_HepaRG_CYP1A1: Life Technologies and Expression Analysis (LTEA) Assay for Cytochrome P450 (CYP1A1) using HepaRG (AID 2283454). Put shortly:
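Induction of CYP1A1 mRNA in a human hepatic cell line was measured 48 h after dosing, with 1 mM phenobarbital as induction positive control and 0.5% DMSO vehicle as baseline for bidirectional curve fitting.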

Read-out in experiment [3]: CFLAR gene, CFLAR (gene 8837)
Nature of the experiment: LTEA_HepaRG_CFLAR: Life Technologies and Expression Analysis (LTEA) Assay for CFLAR gene using HepaRG (AID 2283455). Put shortly: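 Gain- or loss-of-signal changes in CFLAR transcript were fitted bidirectionally relative to 0.5% DMSO. Cells (HepaRG, duplicate wells) were dosed for 48 h across eight half-log concentrations topping at 100 uM; quantitation by TaqMan qRT-PCR.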

Read-out in experiment [4]: Forkhead box O1 (FOXO1), FOXO1 (gene 2308)
The experiment can be described thus: LTEA_HepaRG_FOXO1: Life Technologies and Expression Analysis (LTEA) Assay for Forkhead box O1 (FOXO1) using HepaRG (AID 2283456). Put shortly:
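Using one lot of HepaRG hepatic cells kept in 0.5% DMSO, the team applied test chemicals in duplicate, half-log dilutions from 100 uM, for 48 h. Expression, normalised to ACTB/GAPDH/POLR2A, was compared with vehicle in either direction.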

Read-out in experiment [5]: growth arrest and DNA damage 45 (GADD45A), GADD45A (gene 1647)
Nature of the experiment: LTEA_HepaRG_GADD45A: Life Technologies and Expression Analysis (LTEA) Assay for growth arrest and DNA damage 45 (GADD45A) using HepaRG (AID 2283458). An outline of the steps: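 HepaRG, 48 h exposure, 8 conc. (top 100 uM, half-log steps), 0.5% DMSO vehicle, duplicates. Read-out: qRT-PCR mRNA level, housekeeping-normalized (ACTB/GAPDH/POLR2A). Curves fit bidirectionally vs DMSO baseline.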

Read-out in experiment [6]: Forkhead box O3 (FOXO3), FOXO3 (gene 2309)
Nature of the experiment: LTEA_HepaRG_FOXO3: Life Technologies and Expression Analysis (LTEA) Assay for Forkhead box O3 (FOXO3) using HepaRG (AID 2283459). Put shortly:
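Gene-expression endpoint: FOXO3 transcript level by qRT-PCR in HepaRG cultures treated 48 h with chemicals up to 100 uM (half-log, 0.5% DMSO vehicle).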

Read-out in experiment [7]: ABC Transporter (ABCB1), ABCB1 (gene 5243)
Nature of the experiment: LTEA_HepaRG_ABCB1: Life Technologies and Expression Analysis (LTEA) Assay for ABC Transporter (ABCB1) using HepaRG (AID 2283460). Put shortly:
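Human liver HepaRG line treated 48 h with up to 100 uM compound (eight half-log points, 0.5% DMSO); ABCB1 mRNA change fitted bidirectionally against DMSO controls.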

Read-out in experiment [8]: growth arrest and DNA damage 45 (GADD45B), GADD45B (gene 4616)
The experiment can be described thus: LTEA_HepaRG_GADD45B: Life Technologies and Expression Analysis (LTEA) Assay for growth arrest and DNA damage 45 (GADD45B) using HepaRG (AID 2283461). Put shortly:
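Values are bidirectional concentration-response fits against 0.5% DMSO controls. Underlying data: qRT-PCR mRNA levels in human HepaRG liver cells treated 48 h in serum-free induction medium, eight concentrations topping at 100 uM.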

Read-out in experiment [9]: ABC Transporter (ABCC3), ABCC3 (gene 8714)
Nature of the experiment: LTEA_HepaRG_ABCC3: Life Technologies and Expression Analysis (LTEA) Assay for ABC Transporter (ABCC3) using HepaRG (AID 2283462). Put shortly: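 Differentiated HepaRG liver cells receive test chemicals at eight concentrations (max 100 uM) for 48 h. Expression of ABCC3 is quantified by qRT-PCR against ACTB, GAPDH and POLR2A, and activity is fitted in both directions against the DMSO control.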

One may read the AC50 as the concentration giving half of the maximal activity seen. Regarding `CNCc1ccc(NC(=O)c2c[nH]c3c2C(=O)CCC3)cc1`, the outcome in experiment [1], in experiment [3], in [4], in experiment [5], in [6] and in [7] was inactive. For the same molecule, the molecule was called inactive in [8] and in experiment [9]. Besides, the AC50 in [2] is 73.8 µM (active).
Take `COc1cccc(-c2ccc(/C=C\CN3CCCCCC3)cc2Cl)c1`: the AC50 in experiment [1] is 68.8 µM (active); in experiment [2], 45.2 µM (active); in [4], 70.8 µM (active); in experiment [5] it was 69 µM (active); in experiment [8], 76.2 µM (active); in experiment [9] it was 75.9 µM (active). Also, the molecule was called inactive in experiment [3], in [6] and in [7].
For the molecule `CCCCCCCCCCCCCCCO`, the molecule was called inactive in experiment [1], in [3], in experiment [4], in experiment [5], in [6] and in experiment [7]. Moreover, the molecule was classed as inactive in experiment [8] and in [9]. In addition, in experiment [2], the AC50 is 30.8 µM (active).
Take `CC(C)=CCCC(C)CCO` (configuration not stated): the outcome in experiment [1], in [3], in experiment [4], in experiment [5], in [6] and in experiment [7] was inactive. Besides, the molecule was classed as inactive in [8] and in experiment [9]. Moreover, the concentration at half-maximal activity (AC50) in [2] is 62.2 µM (active).
On to `CC(C)CCCCCCOC(=O)c1ccc(C(=O)OCCCCCCC(C)C)c(C(=O)OCCCCCCC(C)C)c1`, for which the result in [1], in [3], in experiment [4], in experiment [5], in [6] and in experiment [7] was inactive. The outcome in experiment [8] and in experiment [9] was inactive. Besides, the AC50 in experiment [2] was 50 µM (active).
As to `COC(=O)CC(=O)OC`, the result in experiment [1], in experiment [3], in experiment [4], in experiment [5], in experiment [6] and in experiment [7] was inactive. Moreover, the molecule was classed as inactive in experiment [8] and in experiment [9]. Besides, the AC50 in experiment [2] was 50 µM (active).
Take `C[C@](N)(Cc1ccc(O)c(O)c1)C(=O)O`: the call in experiment [1], in [3], in [4], in [5], in experiment [6] and in experiment [7] was inactive. The molecule was classed as inactive in experiment [8] and in [9]. In addition, the half-maximal activity concentration (AC50) in experiment [2] was 71.6 µM (active).
On to `CC(=O)OCCC(C)C`, for which the molecule was called inactive in experiment [1], in [3], in [4], in experiment [5], in [6] and in [7]. For the same molecule, the molecule was classed as inactive in experiment [8] and in [9]. For the same molecule, in experiment [2], the AC50 was 73.2 µM (active).
On to `CC[C@H]1OC(=O)[C@H](C)[C@@H](O[C@H]2C[C@@](C)(OC)[C@@H](O)[C@H](C)O2)[C@H](C)[C@@H](O[C@@H]2O[C@H](C)C[C@H](N(C)C)[C@H]2O)[C@](C)(O)C[C@@H](C)C(=O)[C@H](C)[C@@H](O)[C@]1(C)O`, for which the result in [1], in [3], in [4], in [5], in [6] and in experiment [7] was inactive. Besides, the outcome in experiment [8] and in experiment [9] was inactive. The concentration at half-maximal activity (AC50) in experiment [2] was 53.9 µM (active).
With `O=C(O)c1cc(N=Nc2ccc(S(=O)(=O)Nc3ccccn3)cc2)ccc1O`, the result in [1], in [3], in experiment [4], in experiment [5], in experiment [6] and in experiment [7] was inactive. Further, the molecule was classed as inactive in [8] and in experiment [9]. Besides, the half-maximal activity concentration (AC50) in [2] is 35.8 µM (active).
Turning to `O=C(NS(=O)(=O)/C=C/c1ccccc1)c1ccc(F)cc1Cl`, the call in experiment [1], in [3], in [4], in [5], in experiment [6] and in [8] was inactive. Besides, in experiment [9], the molecule was called inactive. For the same molecule, the AC50 in [2] is 50 µM (active); in experiment [7], 10.8 µM (active).
In the case of `CCCCCCCCCCCCc1ccccc1`, the outcome in experiment [1], in [3], in [4], in experiment [5], in experiment [6] and in experiment [7] was inactive. Moreover, the molecule was called inactive in experiment [8] and in experiment [9]. In [2], the AC50 was 73.7 µM (active).
As to `CC(C)CCCCCCCOC(=O)CCCCC(=O)OCCCCCCCC(C)C`, the molecule was called inactive in experiment [1], in experiment [3], in [4], in experiment [5], in [6] and in experiment [7]. In addition, the result in [8] and in [9] was inactive. For the same molecule, the half-maximal activity concentration (AC50) in [2] was 50 µM (active).
Take `CC/C(=C\C(=N/O)C(N)=O)C(C)[N+](=O)[O-]` (configuration not stated): the result in [1], in experiment [3], in experiment [4], in [5], in experiment [6] and in experiment [7] was inactive. Also, the result in experiment [8] and in experiment [9] was inactive. Also, in [2], the AC50 was 31.9 µM (active).
`CCOCCO`: the molecule was classed as inactive in [1], in experiment [2], in [3], in experiment [4], in experiment [5] and in experiment [6]. Moreover, the outcome in [7], in experiment [8] and in experiment [9] was inactive.
On to `NC(=O)NO`, for which the molecule was called inactive in experiment [1], in experiment [3], in [4], in experiment [5], in experiment [6] and in experiment [7]. The call in experiment [8] and in experiment [9] was inactive.
In the case of `Cc1c(-c2cccnc2)c2ccccc2n1CCCCC(=O)O`, the call in [1], in experiment [3], in experiment [4], in [5], in experiment [6] and in experiment [7] was inactive. Moreover, the result in [8] and in experiment [9] was inactive. Besides, the concentration at half-maximal activity (AC50) in experiment [2] is 37.2 µM (active).
As to `Cc1ccc(C)c(O)c1`, the molecule was classed as inactive in [1], in experiment [3], in experiment [4], in experiment [5], in experiment [6] and in experiment [7]. The outcome in [8] and in experiment [9] was inactive. Further, the AC50 in experiment [2] was 51.2 µM (active).
Consider `Nc1cccc(N)c1`, for which the molecule was called inactive in experiment [1], in [3], in [4], in experiment [5], in experiment [6] and in experiment [7]. The outcome in [8] and in [9] was inactive. Further, the half-maximal activity concentration (AC50) in experiment [2] is 50 µM (active).
With `CC(=O)c1ccc2c(c1)[C@H](NC(=O)c1ccc(F)cc1)[C@@H](O)C(C)(C)O2`, the result in experiment [1], in [2], in experiment [3], in [4], in [5] and in [6] was inactive. The outcome in experiment [7], in experiment [8] and in experiment [9] was inactive.
Turning to `O=C(CCCCCCCCc1cccnc1)N1CCC(C=C(c2ccccc2)c2ccccc2)CC1`, the concentration at half-maximal activity (AC50) in experiment [1] was 29.6 µM (active); in [2], 32.6 µM (active); in experiment [4], 12.4 µM (active); in [5], 26.9 µM (active); in experiment [7], 30.7 µM (active); in experiment [8], 84.6 µM (active). Further, the outcome in [3], in experiment [6] and in experiment [9] was inactive.
With `O=c1n(CC2CO2)c(=O)n(CC2CO2)c(=O)n1CC1CO1` (configuration not stated), the result in experiment [1], in [2], in [3], in [4], in experiment [5] and in experiment [6] was inactive. Moreover, the molecule was called inactive in experiment [7] and in experiment [9]. For the same molecule, the AC50 in experiment [8] is 79.1 µM (active).
